Assay results: PubChem BioAssay (NCI)
This is part of a sample that, as a whole, favours compounds with a hit. Of some 83,000 tested, about 20% had one in any assay.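 In brief: 96-well plates, 48 h treatment, single concentration, percent growth endpoint.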 A number with no mark means an inactive call. Activity calls are given as the source filed them. Rule for the calls: active = growth percent below 10; inactive = the rest.

How the values were obtained:
Experiment in all cases: NCI-60 one-dose screen, 48 h (100 = growth as untreated, 0 = no growth, -100 = all killed)
Conditions in all cases: 10 µM unless noted
[1] = system: SR leukemia
[2] = system: RPMI-8226 leukemia
[3] = system: OVCAR-8 ovarian
[4] = system: OVCAR-5 ovarian
[5] = system: OVCAR-4 ovarian
[6] = system: SK-OV-3 ovarian
[7] = system: IGROV1 ovarian
[8] = system: OVCAR-3 ovarian
[9] = system: HS 578T breast
[10] = system: NCI/ADR-RES ovarian

SMILES: O=C1c2ccccc2C(=O)c2c(N=Nc3sc(=O)[nH]c3S)cccc21
- growth [1]: 85%
- growth [2]: 90.2%
- growth [3]: 94.9%
- growth [4]: 129%
- growth [5]: 95.3%
- growth [6]: 117%
- growth [7]: 94.1%
- growth [8]: 89.1%
- growth [9]: 90.3%
- growth [10]: 98.8%

SMILES: CCSc1nnc(Nc2ccc(C(C)C)cc2)s1
- growth [1]: 69.4%
- growth [2]: 72.2%
- growth [3]: 109%
- growth [4]: 87.1%
- growth [5]: 84%
- growth [6]: 104%
- growth [7]: -7.13% (active)
- growth [8]: 106%
- growth [9]: 132%
- growth [10]: 87.6%

SMILES: CCOC(=O)c1ccccc1NC(c1ccccc1)c1ccc2cccnc2c1O (stereo not given)
- growth [1]: 17.7%
- growth [2]: 17.5%
- growth [3]: 17%
- growth [4]: 53.7%
- growth [5]: 21.5%
- growth [6]: 14.1%
- growth [7]: 41.8%
- growth [8]: 32.6%
- growth [9]: 71.6%
- growth [10]: 11.9%

SMILES: O=C(OCCCCOC(=O)n1cnc2ccccc21)n1cnc2ccccc21
- growth [1]: 84.6%
- growth [2]: 102%
- growth [3]: 99.7%
- growth [4]: 103%
- growth [5]: 105%
- growth [6]: 98.9%
- growth [7]: 102%
- growth [8]: 108%
- growth [9]: 90.2%
- growth [10]: 105%

SMILES: O=C1c2ccccc2C(=O)c2c1oc1oc3c(c(=O)c21)c(=O)n(-c1ccccc1)c1ccccc31
- growth [1]: 11.4%
- growth [2]: 19.6%
- growth [3]: 48.2%
- growth [4]: 88.7%
- growth [5]: 18.8%
- growth [6]: 67.3%
- growth [7]: 71.8%
- growth [8]: 2.15% (active)
- growth [9]: 90.5%
- growth [10]: 90.3%

SMILES: COc1ccc(/C=C/C(=O)OCC(=O)NNC(=O)c2ccccc2)cc1OC
- growth [1]: 71.8%
- growth [2]: 79.7%
- growth [3]: 102%
- growth [4]: 113%
- growth [5]: 101%
- growth [6]: 113%
- growth [7]: 87.8%
- growth [8]: 99.8%
- growth [9]: 103%
- growth [10]: 116%

SMILES: COc1ncc(-c2ccc3ncnc(Nc4cccc(Cl)c4)c3c2)cc1NS(=O)(=O)CCN1CCOCC1
- growth [1]: 9.25% (active)
- growth [2]: 12.7%
- growth [3]: 16.9%
- growth [4]: 6.39% (active)
- growth [5]: 33.1%
- growth [6]: -25.9% (active)
- growth [7]: -36.9% (active)
- growth [8]: 5.82% (active)
- growth [9]: -21.1% (active)
- growth [10]: 30.1%

SMILES: Cc1nc(Nc2cccnc2)sc1C(=O)/C=C/c1ccc(F)cc1
- growth [1]: 18.6%
- growth [2]: 1.5% (active)
- growth [3]: 21.8%
- growth [4]: 56.4%
- growth [5]: 63.8%
- growth [6]: 71.6%
- growth [7]: 29.9%
- growth [8]: 5.9% (active)
- growth [9]: 96.4%
- growth [10]: 38.4%

SMILES: COc1ccc(Cn2c(SC)nc(=O)n(Cc3ccc(Cl)cc3)c2=O)cc1
- growth [1]: 84.4%
- growth [2]: 92.8%
- growth [3]: 96%
- growth [4]: 92.1%
- growth [5]: 98%
- growth [6]: 106%
- growth [7]: 102%
- growth [8]: 102%
- growth [9]: 94%
- growth [10]: 95.4%

SMILES: Nc1c(C(=O)Nc2cccc(Cl)c2Cl)sc2nc3c(cc12)C(=O)CCC3
- growth [1]: 95.6%
- growth [2]: 102%
- growth [3]: 114%
- growth [4]: 99.1%
- growth [5]: 104%
- growth [6]: 24.2%
- growth [7]: 72.8%
- growth [8]: 95.6%
- growth [9]: 88.2%
- growth [10]: 73.4%

SMILES: COc1ccc(-c2nc3sccn3c2-c2ccnc(NCCCNS(=O)(=O)c3ccc(F)cc3)n2)cc1
- growth [1]: 14.8%
- growth [2]: 5.74% (active)
- growth [3]: 6.98% (active)
- growth [4]: 77%
- growth [5]: 17.1%
- growth [6]: 39.5%
- growth [7]: 16.3%
- growth [8]: 20.9%
- growth [9]: 32.5%
- growth [10]: -5.58% (active)

SMILES: O=C(Nc1cccc(Cl)c1)c1cc([N+](=O)[O-])ccc1O
- growth [1]: 57%
- growth [2]: 25.4%
- growth [3]: 69.3%
- growth [4]: 68.8%
- growth [5]: 46.1%
- growth [6]: 59.8%
- growth [7]: 62.5%
- growth [8]: 42%
- growth [9]: 41.9%
- growth [10]: 56%
